Source: PubChem BioAssay (Tox21)
Records with an inconclusive call do not appear. Calls of active or inactive are those of the source. Unless noted, calls follow the shape of the dose curve; as a rule, active = well fitted curve in the direction sought with a large enough effect in the repeat runs; inconclusive = weak or mixed curves; inactive = no such curve, though single readings can be large; an effect the other way counts as inactive or inconclusive. Positions of bridges follow the written chain, without caps; N, C: chain ends. Non-standard residues stand in square brackets, D forms with d. Residues, ends and D or L forms follow the SMILES beside them. hArg = N=C(N)NCCCC[C@H](N)C(=O)O; Mpa = O=C(O)CCS

Key:
[1] = qHTS assay to identify aromatase inhibitors - cell viability counter screen (AID 743084);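 also: cells stimulated with testosterone during compound exposure; nearly all actives have a fitted effect of over 55% in size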
[2] = biological target: Aryl hydrocarbon receptor (Homo sapiens) (UniProt P35869); experiment: qHTS assay to identify small molecule that activate the aryl hydrocarbon receptor (AhR) signaling pathway (AID 743085);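 also: HG2L7.5c1 human HepG2 liver cells with stably integrated DRE-driven firefly reporter; series mostly up to about 70 µM; nearly all actives have a fitted effect of over 15% in size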
Sequence of Aryl hydrocarbon receptor (Homo sapiens) (P35869 whole entry, looked up): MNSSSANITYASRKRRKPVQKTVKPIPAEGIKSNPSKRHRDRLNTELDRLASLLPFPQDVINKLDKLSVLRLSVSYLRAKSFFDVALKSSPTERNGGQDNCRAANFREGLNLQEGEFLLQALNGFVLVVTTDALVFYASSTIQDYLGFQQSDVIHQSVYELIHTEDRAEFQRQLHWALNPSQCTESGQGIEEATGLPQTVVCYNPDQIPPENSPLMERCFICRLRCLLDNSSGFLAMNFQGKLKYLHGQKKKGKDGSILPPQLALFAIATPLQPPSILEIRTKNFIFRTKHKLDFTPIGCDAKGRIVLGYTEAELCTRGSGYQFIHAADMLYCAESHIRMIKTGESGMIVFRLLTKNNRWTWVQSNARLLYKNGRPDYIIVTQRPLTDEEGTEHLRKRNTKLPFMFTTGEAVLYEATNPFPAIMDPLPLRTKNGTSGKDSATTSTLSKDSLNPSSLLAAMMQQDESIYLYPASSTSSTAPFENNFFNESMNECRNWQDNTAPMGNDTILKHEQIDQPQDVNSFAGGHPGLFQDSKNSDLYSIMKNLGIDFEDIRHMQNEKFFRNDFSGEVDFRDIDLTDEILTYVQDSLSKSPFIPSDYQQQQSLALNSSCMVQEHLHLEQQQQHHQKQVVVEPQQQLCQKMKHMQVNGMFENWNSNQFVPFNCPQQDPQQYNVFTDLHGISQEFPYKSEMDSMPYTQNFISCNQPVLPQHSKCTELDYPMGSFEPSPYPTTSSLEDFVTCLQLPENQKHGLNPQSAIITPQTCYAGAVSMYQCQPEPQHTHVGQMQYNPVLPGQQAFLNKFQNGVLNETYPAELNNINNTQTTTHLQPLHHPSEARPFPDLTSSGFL
In short: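 Steps: seed HepG2-AhR-luc cells; allow 5 h at 37C; pin-transfer test compound or vehicle; incubate 24 h at 37C; add viability dye (30 min, 37C) and read fluorescence; add luciferase substrate (30 min, RT) and read luminescence.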

[3] = qHTS assay to identify small molecule that activate the aryl hydrocarbon receptor (AhR) signaling pathway - cell viability counter screen (AID 743086);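 also: HepG2 liver cells carrying the AhR DRE luciferase reporter; series mostly up to about 70 µM; nearly all actives have a fitted effect of over 45% in size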
In short: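 HepG2-AhR-luc (HG2L7.5c1) cells, 4000/well, treated 24 h at 37 C with compound; viability measured as CellTiter-Fluor fluorescence after 30 min in the same wells as the luciferase read.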

[4] = biological target: Peroxisome proliferator-activated receptor gamma (Homo sapiens) (UniProt P37231); experiment: qHTS assay to identify small molecule agonists of the peroxisome proliferator-activated receptor gamma (PPARg) signaling pathway (AID 743094; active = well fitted activation curve with a large enough effect in the signal ratio in the repeat runs, not every such curve was filed as active; the % refers to the signal ratio)
Sequence of Peroxisome proliferator-activated receptor gamma (Homo sapiens) (P37231 whole entry, looked up): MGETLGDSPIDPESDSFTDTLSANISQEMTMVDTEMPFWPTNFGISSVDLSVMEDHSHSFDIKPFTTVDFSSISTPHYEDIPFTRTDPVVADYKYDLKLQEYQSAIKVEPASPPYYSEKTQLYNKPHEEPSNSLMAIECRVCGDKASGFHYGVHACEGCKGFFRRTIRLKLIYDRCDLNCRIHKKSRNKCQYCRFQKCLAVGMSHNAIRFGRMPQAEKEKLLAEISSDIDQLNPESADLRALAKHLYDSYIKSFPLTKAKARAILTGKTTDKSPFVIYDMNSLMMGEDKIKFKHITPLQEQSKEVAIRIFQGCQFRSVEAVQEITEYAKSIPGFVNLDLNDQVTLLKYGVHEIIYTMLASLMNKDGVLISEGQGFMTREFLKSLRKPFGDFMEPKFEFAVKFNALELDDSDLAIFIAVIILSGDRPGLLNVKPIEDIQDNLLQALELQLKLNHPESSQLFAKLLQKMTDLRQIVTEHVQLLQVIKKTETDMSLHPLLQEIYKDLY
In short: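 Reporter activation was scored by fluorescence of cleaved LiveBLAzer B/G substrate (1 h, room temperature) in PPARg-bla HEK293H cells previously treated 17 h at 37C with DMSO-dissolved compounds.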

[5] = qHTS assay to identify small molecule antagonists of the peroxisome proliferator-activated receptor gamma (PPARg) signaling pathway - cell viability counter screen (AID 743194); also: nearly all actives have a fitted effect of over 55% in size
In short: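 Cytotoxicity counter screen in PPARg-bla HEK293H cells, same wells as reporter assay. Compounds plus 50 nM rosiglitazone (final) for 17 h at 37 C, then viability read by CellTiter-Glo luminescence.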

[6] = qHTS assay for small molecule agonists of the antioxidant response element (ARE) signaling pathway (AID 743202; active = well fitted activation curve with a large enough effect in the signal ratio in the repeat runs, not every such curve was filed as active; the % refers to the signal ratio)
In short: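 HepG2 ARE-bla reporter line, 2,000 cells/well; 5 h preincubation 37 C/5% CO2; compound (DMSO) 16 h 37 C; B/G FRET substrate 2 h RT; fluorescence intensity.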

[7] = qHTS assay for small molecule agonists of the antioxidant response element (ARE) signaling pathway - cell viability counter screen (AID 743203; calls by dose curve; also: nearly all actives have a fitted effect of over 55% in size)
In short: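 Viability counter screen: stably transfected ARE-bla HepG2 line, 16 hrs compound exposure at 37C/5% CO2, ATP-based CellTiter-Glo luminescence measured in the reporter wells.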

[8] = qHTS assay for small molecule activators of the heat shock response signaling pathway - cell viability counter screen (AID 743209); also: nearly all actives have a fitted effect of over 50% in size
In short: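 Viability of HSE-bla HeLa cells is measured with CellTiter-Glo in the wells already used for the reporter read. Compound exposure lasts 5 h at 37 C, and luminescence is read after 30 min at room temperature.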

[9] = qHTS assay for small molecule activators of the heat shock response signaling pathway (AID 743210; active = well fitted activation curve with a large enough effect in the signal ratio in the repeat runs, with a control signal flat, not every such curve was filed as active; the % refers to the signal ratio;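 also: HeLa cells with beta-lactamase reporter driven by heat shock elements; series mostly up to about 63 µM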)
In short: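 Beta-lactamase reporter read-out: FRET substrate fluorescence after 2.5 h at RT, following 5 h compound treatment at 37 C of HeLa cells carrying HSE-driven bla reporter; quantitative HTS format.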

[10] = qHTS assay to identify small molecule agonists of the peroxisome proliferator-activated receptor delta (PPARd) signaling pathway - cell viability counter screen (AID 743211); also: nearly all actives have a fitted effect of over 55% in size
In short: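 Viability of GeneBLAzer PPARd UAS-bla HEK293H cells was assessed after 17 h compound incubation at 37C, using CellTiter-Glo reagent added after the reporter read and luminescence recorded 30 min later.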

[11] = biological target: Peroxisome proliferator-activated receptor delta (Homo sapiens) (UniProt Q03181); experiment: qHTS assay to identify small molecule agonists of the peroxisome proliferator-activated receptor delta (PPARd) signaling pathway (AID 743212; calls by dose curve)
Sequence of Peroxisome proliferator-activated receptor delta (Homo sapiens) (Q03181 whole entry, looked up): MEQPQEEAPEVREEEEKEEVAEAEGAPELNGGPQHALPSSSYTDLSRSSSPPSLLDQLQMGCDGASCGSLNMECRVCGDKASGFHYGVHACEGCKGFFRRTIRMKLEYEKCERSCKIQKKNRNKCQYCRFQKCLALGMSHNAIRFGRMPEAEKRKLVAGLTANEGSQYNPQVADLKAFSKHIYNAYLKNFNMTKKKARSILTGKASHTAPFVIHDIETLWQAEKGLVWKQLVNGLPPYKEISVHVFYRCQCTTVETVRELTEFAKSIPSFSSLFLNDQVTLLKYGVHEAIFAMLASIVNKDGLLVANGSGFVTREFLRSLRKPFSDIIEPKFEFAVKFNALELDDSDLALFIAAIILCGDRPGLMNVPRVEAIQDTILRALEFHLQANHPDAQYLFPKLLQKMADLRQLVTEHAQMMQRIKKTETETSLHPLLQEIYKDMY
In short: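 Read-out: beta-lactamase FRET fluorescence after 2 h room-temperature incubation with LiveBLAzer B/G substrate. Cells were HEK293H carrying a UAS-bla reporter for PPARd, treated at 37 C with DMSO-dissolved compounds.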

[12] = qHTS assay to identify small molecule antagonists of the peroxisome proliferator-activated receptor delta (PPARd) signaling pathway - cell viability counter screen (AID 743213); also: nearly all actives have a fitted effect of over 50% in size
In short: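 CellTiter-Glo was added to PPARd-bla HEK293H wells following 17 h compound treatment in the presence of 300 nM L165041. Luminescence was recorded after 30 min at room temperature.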

[13] = biological target: Peroxisome proliferator-activated receptor delta (Homo sapiens) (UniProt Q03181); experiment: qHTS assay to identify small molecule antagonists of the peroxisome proliferator-activated receptor delta (PPARd) signaling pathway (AID 743215; active = well fitted inhibition curve with a large enough effect in the signal ratio in the repeat runs, not every such curve was filed as active; the % refers to the signal ratio;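 also: cells stimulated with agonist L165041 at 300 nM final during compound exposure; series mostly up to about 62 µM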)
In short: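 Plated HEK293H PPARd-bla cells rested 5 h at 37 C and 5% CO2. Compound, then agonist L165041 at 300 nM final, was added; 17 h at 37 C followed. Substrate loading, 2 h room temperature, fluorescence measured.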

[14] = biological target: Bile acid receptor (Homo sapiens) (UniProt Q96RI1); experiment: qHTS assay to identify small molecule antagonists of the farnesoid-X-receptor (FXR) signaling pathway (AID 743217; active = well fitted inhibition curve with a large enough effect in the signal ratio in the repeat runs, not every such curve was filed as active; the % refers to the signal ratio)
Sequence of Bile acid receptor (Homo sapiens) (Q96RI1 whole entry, looked up): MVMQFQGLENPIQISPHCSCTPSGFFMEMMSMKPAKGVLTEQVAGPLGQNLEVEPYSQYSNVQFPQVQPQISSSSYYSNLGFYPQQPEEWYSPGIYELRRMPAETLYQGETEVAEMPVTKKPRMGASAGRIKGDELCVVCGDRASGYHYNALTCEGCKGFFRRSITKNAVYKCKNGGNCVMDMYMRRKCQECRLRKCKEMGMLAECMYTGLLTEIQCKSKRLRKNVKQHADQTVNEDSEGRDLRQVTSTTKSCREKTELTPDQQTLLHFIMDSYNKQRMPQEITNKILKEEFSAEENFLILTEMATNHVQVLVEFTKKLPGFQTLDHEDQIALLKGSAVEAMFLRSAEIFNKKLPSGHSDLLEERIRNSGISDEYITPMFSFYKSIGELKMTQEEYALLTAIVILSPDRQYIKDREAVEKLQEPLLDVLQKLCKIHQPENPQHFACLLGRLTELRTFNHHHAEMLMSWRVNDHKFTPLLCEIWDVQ
In short: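 Screen of the Tox21 10K library in quantitative HTS format using FXR-UAS-bla HEK 293T reporter cells. Agonist chenodeoxycholic acid, 50 uM final, added with compounds; 16 h incubation at 37 °C; beta-lactamase FRET fluorescence measured.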

[15] = biological target: Bile acid receptor (Homo sapiens) (UniProt Q96RI1); experiment: qHTS assay to identify small molecule agonists of the farnesoid-X-receptor (FXR) signaling pathway (AID 743220; active = well fitted activation curve with a large enough effect in the signal ratio in the repeat runs, not every such curve was filed as active; the % refers to the signal ratio)
In short: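 FXR-UAS-bla HEK 293T cells carrying a UAS-driven beta-lactamase reporter were plated for 5 h at 37C/5% CO2, then exposed to DMSO-dissolved Tox21 10K compounds for 16 h at 37C. A LiveBLAzer B/G FRET substrate was loaded for 2 h at room temperature before fluorescence reading.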

[16] = qHTS assay to identify small molecule antagonists of the farnesoid-X-receptor (FXR) signaling pathway - cell viability counter screen (AID 743221; active = well fitted cell-killing curve with a large enough effect in the repeat runs, not every such curve was filed as active; also: nearly all actives have a fitted effect of over 50% in size)
In short: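 Quantitative HTS of the Tox21 10K library run in parallel with the beta-lactamase reporter read. HEK 293T cells carrying a UAS-driven bla reporter got compound and 50 uM CDCA (final) for 16 h; ATP-based luminescence followed.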

[17] = biological target: Vitamin D3 receptor (Homo sapiens) (UniProt P11473); experiment: qHTS assay to identify small molecule agonists of the vitamin D receptor (VDR) signaling pathway (AID 743222; calls by dose curve)
Sequence of Vitamin D3 receptor (Homo sapiens) (P11473 whole entry, looked up): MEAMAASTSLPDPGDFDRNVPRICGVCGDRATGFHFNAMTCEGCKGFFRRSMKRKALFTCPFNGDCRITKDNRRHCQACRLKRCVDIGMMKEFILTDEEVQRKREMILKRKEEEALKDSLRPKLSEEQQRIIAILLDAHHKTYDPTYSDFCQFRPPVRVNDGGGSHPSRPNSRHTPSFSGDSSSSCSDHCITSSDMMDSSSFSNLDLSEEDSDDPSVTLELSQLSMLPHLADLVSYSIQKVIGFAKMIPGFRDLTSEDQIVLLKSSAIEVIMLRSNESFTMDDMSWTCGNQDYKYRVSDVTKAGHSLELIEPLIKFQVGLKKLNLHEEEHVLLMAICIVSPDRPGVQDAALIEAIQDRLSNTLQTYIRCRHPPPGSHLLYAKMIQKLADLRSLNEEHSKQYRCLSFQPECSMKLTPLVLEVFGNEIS
In short: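 Fluorescence from cleaved LiveBLAzer B/G FRET substrate served as readout. VDR-bla cells had been treated 16 h at 37C with test compounds in DMSO, following a 4 h settling period, and substrate was loaded for 2 h at RT.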

[18] = biological target: Vitamin D3 receptor (Homo sapiens) (UniProt P11473); experiment: qHTS assay to identify small molecule antagonists of the vitamin D receptor (VDR) signaling pathway (AID 743223; active = well fitted inhibition curve with a large enough effect in the signal ratio in the repeat runs, not every such curve was filed as active; the % refers to the signal ratio)
In short: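 Fluorescence from LiveBLAzer B/G FRET substrate, read after 2 h at room temperature, reflects beta-lactamase reporter activity in VDR-bla cells treated 16 h at 37C with compounds and agonist 1alpha,25-dihydroxyvitamin D3 (3 nM final).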

[19] = qHTS assay to identify small molecule agonists of the farnesoid-X-receptor (FXR) signaling pathway - cell viability counter screen (AID 743218); also: nearly all actives have a fitted effect of over 45% in size
In short: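 Viability of FXR-bla HEK 293T cells is measured by ATP-based CellTiter-Glo luminescence following 16 h compound treatment at 37 C and a prior 2 h room-temperature beta-lactamase substrate step.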

[20] = biological target: Peroxisome proliferator-activated receptor gamma (Homo sapiens) (UniProt P37231); experiment: qHTS assay to identify small molecule antagonists of the peroxisome proliferator-activated receptor gamma (PPARg) signaling pathway (AID 743191; calls by dose curve; also: series mostly up to about 63 µM; nearly all actives have a fitted effect of over 30% in size)
In short: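 GeneBLAzer PPARg UAS-bla HEK293H cells, 5 h post-plating, exposed to compounds 17 h at 37C. LiveBLAzer B/G FRET substrate added for 1 h at room temperature; beta-lactamase reporter read by fluorescence intensity.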

Measured: Potency

C[C@]12CCC(=O)C=C1CC[C@H]1[C@@H]3CC[C@](O)(C(=O)CO)[C@@]3(C)C[C@H](O)[C@@]12F
not listed: [19] | [20]
inactive: all other assays above

CCCCCCCCCCCCCCC(=O)NC(CO)CCCCCCCCCCCCCC (stereo unspecified)
not listed: [12] | [13] | [20]
inactive: all other assays above

CCCCOCCOC(=O)COc1ccc(Cl)cc1Cl
not listed: [11] | [13] | [14] | [15] | [18] | [20]
inactive: all other assays above

C=Cc1ccc(C(C)(C)C)cc1
not listed: [13] | [17] | [18] | [20]
inactive: all other assays above

Cn1c(=O)c2[nH]c(Br)nc2n(C)c1=O
not listed: [14] | [15] | [20]
inactive: all other assays above

CCCCCC/C=C/C(=O)OC
not listed: [11] | [13] | [14] | [20]
inactive: all other assays above

CCC[C@@H]1C[C@@H](C(=O)N[C@@H]([C@H]2O[C@H](SC)[C@H](O)[C@@H](O)[C@H]2O)[C@@H](C)O)N(C)C1
not listed: [14] | [15] | [17] | [18] | [20]
inactive: all other assays above

C=CC/C=C/C
not listed: [13] | [17] | [18] | [20]
inactive: all other assays above

O=C(O)CCCCCC(=O)O
not listed: [5] | [6] | [9] | [14] | [15] | [16] | [19]
inactive: all other assays above

CC(S)C(C)S (stereo unspecified)
not listed: [9] | [13] | [18] | [20]
inactive: all other assays above

CC(=O)CC(=O)OC(C)(C)C
not listed: [6] | [14] | [15] | [20]
inactive: all other assays above

CC1CCc2c(N3CCC(O)CC3)c(F)cc3c(=O)c(C(=O)O)cn1c23 (stereo unspecified)
not listed: [6] | [14] | [15] | [17] | [20]
inactive: all other assays above

CCCCCCCCCOC(=O)CCCCC(=O)OCCCCCCC
not listed: [6] | [13] | [14] | [15] | [18] | [20]
inactive: all other assays above

CCC(=O)CC
not listed: [7] | [10] | [18] | [20]
inactive: all other assays above

O=C(O)CNC(=O)CNC(=O)CNC(=O)CSC(=O)c1ccccc1
not listed: [7] | [9] | [11] | [13] | [14] | [15] | [20]
inactive: all other assays above

O=NN(CCCl)C(=O)NC1CCCCC1
not listed: [9] | [17] | [18] | [20]
inactive: all other assays above

CC(C)NCC(O)c1ccc2ccccc2c1 (stereo unspecified)
not listed: [9] | [14] | [15] | [20]
inactive: all other assays above

NC(=O)[C@@H]1CSSCCC(=O)N[C@@H](CCCCN=C(N)N)C(=O)NCC(=O)N[C@@H](CC(=O)O)C(=O)N[C@@H](Cc2c[nH]c3ccccc23)C(=O)N2CCC[C@H]2C(=O)N1 ([Mpa][hArg]GDWPC-NH2; disulfide 1-7)
not listed: [9] | [13] | [20]
inactive: all other assays above

C=CCOC(=O)CCCCCC
not listed: [9] | [13] | [14] | [15] | [16] | [20]
inactive: all other assays above

Cc1ccc(C(=O)O)cc1[N+](=O)[O-]
not listed: [11] | [12] | [13] | [14] | [15] | [16] | [18] | [20]
inactive: all other assays above

CC1CC(=O)CC(C)(C)C1 (stereo unspecified)
not listed: [7] | [9] | [13] | [14] | [15] | [19] | [20]
inactive: all other assays above

CCCC(CC)c1ccccc1 (stereo unspecified)
not listed: [11] | [13] | [14] | [15] | [19] | [20]
inactive: all other assays above

CCc1occc(=O)c1O
not listed: [6] | [9] | [12] | [17] | [18] | [19] | [20]
inactive: all other assays above

Cn1nnc2c(C(N)=O)ncn2c1=O
not listed: [8] | [9] | [20]
inactive: all other assays above

CC(=O)CCC1=C(C)CCCC1(C)C
not listed: [8] | [9] | [14] | [15] | [18] | [20]
inactive: all other assays above

O=C=NCC1CCCC(CN=C=O)C1 (stereo unspecified)
not listed: [6] | [11] | [13] | [14] | [15] | [16] | [19] | [20]
inactive: all other assays above

NCC1(Cc2noc(=O)[nH]2)CCCCC1
not listed: [6] | [9] | [14] | [15] | [20]
inactive: all other assays above

O=[N+]([O-])c1c(Cl)cc(Cl)cc1Cl
not listed: [9] | [14] | [15] | [20]
inactive: all other assays above
